The campaign covered roughly 3,400 compounds. About 160 (4.7%) were called active.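 The calls were made as follows: active = fitted curve reaches 30% activation at a concentration no higher than the top valid tested dose, luminescence rising; inconclusive = no clear call, values can overlap the other calls; inactive = signal moving opposite to the expected increase, plus the rest.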 A selection follows. Potency and affinity values are given separately.
Assay: TCF/LEF reporter activation in neural progenitors – cell-based, iPS-derived NPC, luciferase, Wnt3a, cherry-pick, dose response (AID 1053144);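 also: Wnt3a stimulus is conditioned medium from Wnt3a-transfected mouse L cells at 5% in well; 0% = neutral control wells and 100% = CHIR-99021 positive control wells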
Conditions: Wnt3a EC25, 24 h; series mostly up to 26 µM; activation: at the top concentration

activation, inactive:
CN1CCN(c2ccc(NC(=O)c3ccc(-c4ccccc4F)o3)cc2)CC1 13.4%
CCn1c(SCC(=O)c2ccccc2)nnc1-c1cnccn1 9.13%
Cn1c(SCC(=O)c2ccccc2)nnc1-c1ccc(O)cc1 13%
O=C(Nc1nnc(C2CCCCC2)s1)c1cccs1 4.29%
Cc1ccnc(N/C=C/C(=O)c2ccc(Br)cc2)c1 3.27%
Cc1nc2ccc(-c3nc4cc(N)ccc4o3)cc2[nH]1 3.55%
Nc1ccc(-c2nc3ccc([N+](=O)[O-])cc3[nH]2)cc1 18.3%
CCCOc1ccc(C(=O)Nc2ccc3c(c2)OCO3)cc1 13.3%
CC1CCC(NC(=O)c2cccn2C)CC1 (configuration not stated) 2.89%
C=C(C)CNC(=O)CCc1nnc(Cc2cccc(C(F)(F)F)c2)o1 17%
O=C(COc1ccc2c(c1)OCO2)Nc1ccccc1F 8.94%
O=C(NCC(c1ccco1)N1CCCC1)c1cc(=O)[nH]c2ccccc12 (configuration not stated) 0.695%
O=C(O)c1ccccc1SCc1cn2cc(Cl)ccc2n1 9.86%
CCOC(=O)/C(=C/c1ccc(OC(=O)c2ccncc2)cc1)C(C)=O 2.42%
COc1ccc(NC(=O)c2ccc3c(c2)N(C)CCS3)cc1 8.32%
CN1CCSc2ccc(C(=O)Nc3ccc(Cl)cc3)cc21 12.8%
Cc1ccc2c(c1)c1c(n2C)-c2[nH]ncc2CC1 8.88%
COC(=O)c1nn(-c2ccc(C)cc2)c2nnc(Cc3ccccc3)c(=O)n12 1.09%
O=C(Nc1ccc(Cl)cc1)c1ccco1 6.38%
COC(=O)c1ccc(NC(=O)c2ccco2)cc1 24.7%
COc1ncccc1-c1nnn(-c2ccccc2)n1 8.3%
CC(=O)NC(CC(=O)NNC(=O)COc1c(C)cccc1C)c1ccccc1 (configuration not stated) -0.753%
Cc1cc(NC(=O)c2ccccc2)ncc1NC(=O)c1ccco1 6.34%
CSc1nccc(N/N=C/c2ccccc2)n1 9.49%
O=C(NCc1cccs1)c1cc(-c2ccc(O)cc2)on1 9.8%
COc1ccc(C(=O)c2c[nH]c(C(=O)NCCCn3ccnc3)c2)cc1 2.91%
O=C(NC1CCCC1)c1cc(-c2ccc(Cl)cc2)on1 13.5%
O=c1c2ccccc2oc2ccc(NCCCn3ccnc3)cc12 0.761%
O=C(c1cc(-c2ccccc2)on1)N1CCCCCC1 13.4%
O=C(NC1CCCCC1)c1cc(-c2cccs2)on1 6.56%
CC(C)(C)c1cccc(N/C(=C\C(=O)c2ccccc2)c2ccccc2)c1 -2.87%
CC(=O)c1ccc(OCc2ccccc2)c(C)c1O 6.75%
O=C(Nc1nnc(-c2ccco2)s1)C1CC1 4.36%
COc1cccc(N=c2oc3ccccc3cc2-c2nc3ccccc3[nH]2)c1 -4.17%
O=C(Nc1ccc(Br)cn1)c1ccc(Cl)s1 2.47%
Cc1cc(C(=O)Nc2ccc(Br)cn2)sc1C 8.02%
CC(=O)c1cc(F)ccc1OCC(=O)Nc1ccc2c(c1)OCO2 8%
O=S(=O)(c1cccs1)N1CCCc2cccc(O)c21 8.4%
COc1cccc(OCc2cc(C(=O)N3CCN(c4ccccc4OC)CC3)no2)c1 6.95%
O=C(O)COn1c(-c2ccccc2)nc2ccc([N+](=O)[O-])cc21 8.93%
Cc1ccnc(SCc2cc(=O)c(OC(=O)c3ccc(Br)o3)co2)n1 7.99%
O=C(/C=C/c1ccc2c(c1)OCO2)c1ccc[nH]1 6.1%
COc1ccc(/C=C/C(=O)c2cc3c(cc2N)OCO3)cc1 6.99%
O=C(/C=C/c1ccccc1)NC(=O)c1ccccc1O 5.83%
O=C(/C=C/c1cc2ccccc2o1)c1ccccc1O 9.57%
O=C(N/N=C/c1ccc(N2CCOCC2)cc1)c1cccs1 8.99%
CCc1sc(C(=O)N2CCc3ccccc32)cc1C 3.85%
CC(C)[C@H](NC(=O)OCc1ccccc1)C(=O)OCC(=O)c1ccccc1 4.59%
COc1cc(/C=C/C(=O)N2C(=O)c3cccc(N)c3C2=O)cc(OC)c1OC -6.94%
Cc1cnc(C(=O)Nc2ccc(C(C)C)cc2)cn1 12.2%
COc1cc2ccccc2cc1C(=O)Nc1ccc(O)cc1 8.68%
COc1ccc(NC(=O)c2cc3ccccc3cc2O)cc1 12.5%
Cc1ccc(NC(=O)c2ccccc2NC(=O)Cc2ccccc2)cc1 7.38%
Cc1cc(C)n(-c2nnc3c4ccccc4n(C)c3n2)n1 16.2%
O=C(Nc1ccc2c(c1)OCO2)c1ccc(CO)cc1 6.96%
CCOC(=O)CSc1nc2ccccc2c(=O)n1NC(=O)c1ccccc1 15%
c1cncc(CSc2ccc(-c3ccc4c(c3)OCO4)nn2)c1 7.68%

From PubChem BioAssay AID1053144 (Broad Institute, 2014)
